Measurements from PMC7862700, “An all-to-all approach to the identification of sequence-specific readers for epigenetic DNA modifications on cytosine”.

Columns and labels:
Experiment in all cases: DAPPL (digital affinity profiling via proximity ligation, sequencing); 10 mM Tris-HCl pH 7.5, 50 mM NaCl, 1 mM DTT, 4% glycerol, room temperature, 30 min; GST-TFs on glutathione beads, 16-mer random dsDNA library, 0.1% formaldehyde crosslink after washing; high values mean tight binding
Conditions in all cases: protein: recombinant; tags: N-terminal GST; dsDNA, one strand shown
ELK1 = molecular target: T1, ELK1 (Homo sapiens, UniProt P19419 1-428)
T1 sequence: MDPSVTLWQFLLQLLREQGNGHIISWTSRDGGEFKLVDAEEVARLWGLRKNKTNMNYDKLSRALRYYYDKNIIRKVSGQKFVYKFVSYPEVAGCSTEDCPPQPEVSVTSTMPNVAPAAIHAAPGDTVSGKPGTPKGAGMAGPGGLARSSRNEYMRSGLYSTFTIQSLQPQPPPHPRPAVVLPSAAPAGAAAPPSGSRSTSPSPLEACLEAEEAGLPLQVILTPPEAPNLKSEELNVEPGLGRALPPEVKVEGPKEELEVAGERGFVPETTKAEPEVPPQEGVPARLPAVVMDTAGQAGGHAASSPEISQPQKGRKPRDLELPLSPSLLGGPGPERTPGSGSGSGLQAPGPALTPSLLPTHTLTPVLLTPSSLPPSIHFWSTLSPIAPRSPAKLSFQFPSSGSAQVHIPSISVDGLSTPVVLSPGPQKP
In short: (§1)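 Pools were built from human transcription factors expressed in yeast as GST fusions, captured on glutathione beads and DNA-barcoded, along with a tag-only sample. Incubation with 200 nmole of a 16-mer random double-stranded DNA library lasted 30 min at room temperature in Tris/NaCl/DTT/glycerol buffer, and was followed by washing, 0.1% formaldehyde crosslinking, proximity ligation, PCR amplification and Illumina NextSeq500 sequencing. Binding signal is the quotient of each hexamer's read frequency for a factor and its frequency for the tag-only sample.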

GABPA = molecular target: T2, GABPA (Homo sapiens, UniProt Q06546 1-454)
T2 sequence: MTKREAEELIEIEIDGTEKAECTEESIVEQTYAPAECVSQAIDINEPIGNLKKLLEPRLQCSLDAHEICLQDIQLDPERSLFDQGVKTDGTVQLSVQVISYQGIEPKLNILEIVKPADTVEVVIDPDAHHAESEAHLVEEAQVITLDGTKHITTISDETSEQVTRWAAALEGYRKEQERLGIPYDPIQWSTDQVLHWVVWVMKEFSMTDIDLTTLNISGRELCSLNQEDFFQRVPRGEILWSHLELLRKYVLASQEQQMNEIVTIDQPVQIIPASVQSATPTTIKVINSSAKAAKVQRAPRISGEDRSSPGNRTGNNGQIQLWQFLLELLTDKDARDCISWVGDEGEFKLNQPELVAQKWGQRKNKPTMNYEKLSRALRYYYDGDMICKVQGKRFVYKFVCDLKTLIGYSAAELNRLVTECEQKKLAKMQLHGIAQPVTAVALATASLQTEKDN
In short: as §1

ERG = molecular target: T3, ERG (Homo sapiens, UniProt P11308 1-479)
T3 sequence: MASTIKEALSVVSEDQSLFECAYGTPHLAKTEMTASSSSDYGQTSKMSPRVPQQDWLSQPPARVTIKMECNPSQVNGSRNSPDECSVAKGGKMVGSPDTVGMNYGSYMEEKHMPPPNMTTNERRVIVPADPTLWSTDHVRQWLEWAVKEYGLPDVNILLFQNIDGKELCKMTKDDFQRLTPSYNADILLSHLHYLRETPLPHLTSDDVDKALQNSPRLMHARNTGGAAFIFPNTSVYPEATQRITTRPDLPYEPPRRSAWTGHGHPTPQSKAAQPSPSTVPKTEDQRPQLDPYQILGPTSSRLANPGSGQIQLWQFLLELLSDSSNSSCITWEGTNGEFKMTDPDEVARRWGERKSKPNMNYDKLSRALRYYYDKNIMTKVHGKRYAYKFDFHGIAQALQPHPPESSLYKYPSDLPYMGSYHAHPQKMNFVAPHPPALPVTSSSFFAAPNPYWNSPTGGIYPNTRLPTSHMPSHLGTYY
In short: as §1

ELF1 = ELF1 (Homo sapiens, UniProt P32519 1-619)
In short: as §1

EHF = molecular target: T4, EHF (Homo sapiens, UniProt Q9NZC4 1-300)
T4 sequence: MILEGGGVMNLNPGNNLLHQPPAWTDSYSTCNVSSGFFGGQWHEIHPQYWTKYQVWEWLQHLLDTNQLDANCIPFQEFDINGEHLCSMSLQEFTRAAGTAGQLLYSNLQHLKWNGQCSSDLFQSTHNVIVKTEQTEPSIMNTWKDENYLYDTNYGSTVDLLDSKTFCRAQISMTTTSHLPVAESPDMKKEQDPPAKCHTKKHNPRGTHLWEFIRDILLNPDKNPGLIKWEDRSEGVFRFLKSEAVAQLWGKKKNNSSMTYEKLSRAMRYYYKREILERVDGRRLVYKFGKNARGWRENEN
In short: as §1

FEV = molecular target: T5, FEV (Homo sapiens, UniProt Q99581 1-238)
T5 sequence: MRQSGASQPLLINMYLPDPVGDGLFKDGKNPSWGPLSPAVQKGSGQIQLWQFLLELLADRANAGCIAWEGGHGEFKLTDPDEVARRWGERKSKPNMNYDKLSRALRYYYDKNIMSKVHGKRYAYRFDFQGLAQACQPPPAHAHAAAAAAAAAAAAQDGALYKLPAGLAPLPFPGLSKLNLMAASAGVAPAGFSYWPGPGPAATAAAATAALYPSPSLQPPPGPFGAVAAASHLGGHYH
In short: as §1

ETV5 = ETV5 (Homo sapiens, UniProt P41161 1-510)
In short: as §1

ELF4 = ELF4 (Homo sapiens, UniProt Q99607 1-663)
In short: as §1

ELK4 = molecular target: T6, ELK4 (Homo sapiens, UniProt P28324-2 1-405)
T6 sequence: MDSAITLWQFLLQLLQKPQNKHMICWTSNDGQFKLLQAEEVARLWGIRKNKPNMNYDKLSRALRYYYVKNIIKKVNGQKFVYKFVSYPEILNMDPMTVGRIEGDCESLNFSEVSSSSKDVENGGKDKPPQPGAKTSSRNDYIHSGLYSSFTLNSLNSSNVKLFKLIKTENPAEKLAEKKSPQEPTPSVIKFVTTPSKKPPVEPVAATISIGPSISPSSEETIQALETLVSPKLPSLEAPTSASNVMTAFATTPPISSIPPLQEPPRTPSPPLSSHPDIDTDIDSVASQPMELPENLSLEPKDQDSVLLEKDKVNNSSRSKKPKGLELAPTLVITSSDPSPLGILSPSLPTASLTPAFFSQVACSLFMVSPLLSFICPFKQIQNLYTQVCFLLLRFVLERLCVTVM
In short: as §1

ETV2 = molecular target: T7, ETV2 (Homo sapiens, UniProt O00321 1-342)
T7 sequence: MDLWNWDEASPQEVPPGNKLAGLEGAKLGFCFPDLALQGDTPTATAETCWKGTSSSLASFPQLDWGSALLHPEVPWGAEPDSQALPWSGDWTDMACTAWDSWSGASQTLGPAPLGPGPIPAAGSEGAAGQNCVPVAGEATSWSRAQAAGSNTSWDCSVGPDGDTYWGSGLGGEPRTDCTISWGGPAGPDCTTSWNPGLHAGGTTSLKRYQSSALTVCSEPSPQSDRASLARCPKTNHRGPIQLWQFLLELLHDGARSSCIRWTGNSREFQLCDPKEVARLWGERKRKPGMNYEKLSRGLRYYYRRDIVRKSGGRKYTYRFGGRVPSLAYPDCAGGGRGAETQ
In short: as §1

ERF = molecular target: T8, ERF (Homo sapiens, UniProt P50548 1-548)
T8 sequence: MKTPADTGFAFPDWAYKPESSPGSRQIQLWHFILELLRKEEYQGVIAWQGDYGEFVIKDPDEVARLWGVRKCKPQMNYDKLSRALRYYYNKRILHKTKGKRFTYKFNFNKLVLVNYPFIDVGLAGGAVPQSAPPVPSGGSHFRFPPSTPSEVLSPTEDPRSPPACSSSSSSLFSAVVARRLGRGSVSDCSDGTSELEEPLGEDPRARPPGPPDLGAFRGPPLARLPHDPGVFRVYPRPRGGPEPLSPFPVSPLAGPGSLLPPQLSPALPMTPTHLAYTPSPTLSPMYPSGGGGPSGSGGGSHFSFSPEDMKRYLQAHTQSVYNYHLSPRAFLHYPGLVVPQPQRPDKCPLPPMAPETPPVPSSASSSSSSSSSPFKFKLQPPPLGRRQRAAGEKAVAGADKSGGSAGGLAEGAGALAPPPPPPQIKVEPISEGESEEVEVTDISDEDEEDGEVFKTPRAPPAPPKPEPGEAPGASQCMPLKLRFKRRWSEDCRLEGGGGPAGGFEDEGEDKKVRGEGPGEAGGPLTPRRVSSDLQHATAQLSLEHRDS
In short: as §1

ETV3L = molecular target: T9, ETV3L (Homo sapiens, UniProt Q6ZN32 1-361)
T9 sequence: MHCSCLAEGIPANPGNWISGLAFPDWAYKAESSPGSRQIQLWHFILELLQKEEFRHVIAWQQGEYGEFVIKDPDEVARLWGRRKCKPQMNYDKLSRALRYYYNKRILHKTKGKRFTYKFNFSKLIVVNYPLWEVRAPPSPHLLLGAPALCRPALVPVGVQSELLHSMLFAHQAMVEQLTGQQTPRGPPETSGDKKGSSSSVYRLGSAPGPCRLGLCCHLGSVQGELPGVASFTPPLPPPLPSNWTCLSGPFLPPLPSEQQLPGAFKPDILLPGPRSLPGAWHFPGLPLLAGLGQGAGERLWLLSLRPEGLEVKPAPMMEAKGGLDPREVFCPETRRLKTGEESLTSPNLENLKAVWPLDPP
In short: as §1

ETS2 = molecular target: T10, ETS2 (Homo sapiens, UniProt P15036 1-469)
T10 sequence: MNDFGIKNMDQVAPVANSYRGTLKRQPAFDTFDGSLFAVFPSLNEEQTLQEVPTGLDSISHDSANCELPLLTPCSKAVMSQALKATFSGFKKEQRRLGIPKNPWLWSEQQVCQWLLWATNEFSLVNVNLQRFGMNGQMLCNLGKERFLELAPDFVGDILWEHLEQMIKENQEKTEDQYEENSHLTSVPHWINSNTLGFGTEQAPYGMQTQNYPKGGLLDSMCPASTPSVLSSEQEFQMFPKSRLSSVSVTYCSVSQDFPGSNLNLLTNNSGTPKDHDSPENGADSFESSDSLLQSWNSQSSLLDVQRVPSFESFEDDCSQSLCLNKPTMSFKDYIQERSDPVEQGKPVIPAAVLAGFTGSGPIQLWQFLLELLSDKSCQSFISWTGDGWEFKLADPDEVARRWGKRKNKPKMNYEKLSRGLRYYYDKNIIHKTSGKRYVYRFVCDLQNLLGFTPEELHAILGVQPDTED
In short: as §1

ETV7 = molecular target: T11, ETV7 (Homo sapiens, UniProt Q9Y603 1-341)
T11 sequence: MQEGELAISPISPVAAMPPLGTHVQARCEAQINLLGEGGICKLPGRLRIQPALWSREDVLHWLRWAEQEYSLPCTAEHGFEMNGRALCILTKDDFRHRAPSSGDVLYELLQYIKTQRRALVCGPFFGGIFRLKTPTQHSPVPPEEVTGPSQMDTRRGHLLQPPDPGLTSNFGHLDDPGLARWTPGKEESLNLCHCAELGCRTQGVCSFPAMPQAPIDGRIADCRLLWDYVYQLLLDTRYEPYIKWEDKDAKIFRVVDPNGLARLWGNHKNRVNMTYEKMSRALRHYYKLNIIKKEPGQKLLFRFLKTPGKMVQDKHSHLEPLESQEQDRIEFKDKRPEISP
In short: as §1

Chain of ELF4 (Q99607 whole entry): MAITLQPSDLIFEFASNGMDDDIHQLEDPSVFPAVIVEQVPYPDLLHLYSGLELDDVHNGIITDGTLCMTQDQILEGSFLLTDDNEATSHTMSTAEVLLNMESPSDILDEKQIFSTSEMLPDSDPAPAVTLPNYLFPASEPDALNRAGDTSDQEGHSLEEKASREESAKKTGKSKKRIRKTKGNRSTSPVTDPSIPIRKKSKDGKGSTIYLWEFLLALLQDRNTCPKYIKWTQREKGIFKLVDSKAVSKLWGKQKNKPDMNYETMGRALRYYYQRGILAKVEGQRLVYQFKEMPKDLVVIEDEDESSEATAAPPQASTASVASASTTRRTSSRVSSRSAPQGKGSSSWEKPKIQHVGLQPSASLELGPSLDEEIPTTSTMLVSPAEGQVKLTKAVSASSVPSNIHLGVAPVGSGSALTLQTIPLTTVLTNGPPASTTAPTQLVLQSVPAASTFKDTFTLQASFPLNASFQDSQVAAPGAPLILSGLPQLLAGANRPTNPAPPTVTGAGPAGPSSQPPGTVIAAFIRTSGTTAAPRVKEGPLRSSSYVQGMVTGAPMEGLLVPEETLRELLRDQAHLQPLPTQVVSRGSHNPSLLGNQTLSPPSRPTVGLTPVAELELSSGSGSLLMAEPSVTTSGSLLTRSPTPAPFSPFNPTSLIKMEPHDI
Chain of ELF1 (P32519 whole entry): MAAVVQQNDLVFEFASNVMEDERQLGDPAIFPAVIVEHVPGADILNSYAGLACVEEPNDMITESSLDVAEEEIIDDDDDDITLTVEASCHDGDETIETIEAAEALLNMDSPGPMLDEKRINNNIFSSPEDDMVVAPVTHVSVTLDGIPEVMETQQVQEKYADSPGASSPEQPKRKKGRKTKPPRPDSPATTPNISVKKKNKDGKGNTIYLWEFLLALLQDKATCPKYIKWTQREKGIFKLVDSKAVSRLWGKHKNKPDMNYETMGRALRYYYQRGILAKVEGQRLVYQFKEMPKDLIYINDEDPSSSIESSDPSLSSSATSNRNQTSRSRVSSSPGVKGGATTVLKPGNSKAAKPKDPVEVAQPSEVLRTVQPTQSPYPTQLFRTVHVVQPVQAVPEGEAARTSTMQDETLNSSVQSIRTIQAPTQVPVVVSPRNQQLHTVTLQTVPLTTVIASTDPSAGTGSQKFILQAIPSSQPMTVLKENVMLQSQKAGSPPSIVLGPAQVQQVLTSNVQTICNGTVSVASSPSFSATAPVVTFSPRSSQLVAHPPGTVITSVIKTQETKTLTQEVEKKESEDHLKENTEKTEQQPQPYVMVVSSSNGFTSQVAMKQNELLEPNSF
Chain of ETV5 (P41161 whole entry): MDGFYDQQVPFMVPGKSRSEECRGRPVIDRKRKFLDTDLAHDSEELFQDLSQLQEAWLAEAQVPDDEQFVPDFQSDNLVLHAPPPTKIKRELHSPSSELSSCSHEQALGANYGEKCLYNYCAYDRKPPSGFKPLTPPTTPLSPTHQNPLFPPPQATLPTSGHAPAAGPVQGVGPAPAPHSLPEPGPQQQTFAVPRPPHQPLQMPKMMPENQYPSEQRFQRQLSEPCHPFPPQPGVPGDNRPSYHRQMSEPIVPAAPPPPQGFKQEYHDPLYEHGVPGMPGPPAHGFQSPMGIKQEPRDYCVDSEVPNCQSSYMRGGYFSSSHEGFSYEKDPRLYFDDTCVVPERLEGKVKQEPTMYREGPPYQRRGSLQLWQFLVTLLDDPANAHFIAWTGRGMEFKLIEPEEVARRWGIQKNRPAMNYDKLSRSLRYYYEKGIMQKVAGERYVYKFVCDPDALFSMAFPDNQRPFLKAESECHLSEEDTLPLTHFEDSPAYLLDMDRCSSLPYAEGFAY

## ACAGCA
ELK1
  binding signal: 1.03 fold enrichment (6-mer frequency, TF over GST control)
GABPA
  binding signal: 1.08 fold enrichment (6-mer frequency, TF over GST control)
ERG
  binding signal: 1 fold enrichment (6-mer frequency, TF over GST control)
ELF1
  binding signal: 1.06 fold enrichment (6-mer frequency, TF over GST control)
EHF
  binding signal: 1.03 fold enrichment (6-mer frequency, TF over GST control)
FEV
  binding signal: 1 fold enrichment (6-mer frequency, TF over GST control)
ETV5
  binding signal: 1.03 fold enrichment (6-mer frequency, TF over GST control)
ELF4
  binding signal: 1.04 fold enrichment (6-mer frequency, TF over GST control)
ELK4
  binding signal: 1.02 fold enrichment (6-mer frequency, TF over GST control)
ETV2
  binding signal: 1.06 fold enrichment (6-mer frequency, TF over GST control)
ERF
  binding signal: 1.07 fold enrichment (6-mer frequency, TF over GST control)
ETV3L
  binding signal: 1.06 fold enrichment (6-mer frequency, TF over GST control)
ETS2
  binding signal: 1.09 fold enrichment (6-mer frequency, TF over GST control)
ETV7
  binding signal: 1.15 fold enrichment (6-mer frequency, TF over GST control)
